Most compounds without a hit are left out; they make up all but 15% or so of the library.
RORgamma inh – ROR gamma (mouse) transcription inhibition | P51450 | Drosophila S2 Gal4-RORgamma UAS-luciferase reporter, 20 h | Potency, µM (doses to about 53.6 µM), for the others: top-dose activity change, negative = inhibition, hits mostly inhibitors | 310,000 tested, 5.4% active; further: nearly all actives have a fitted effect of over 60% in size
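Drosophila S2 cells stably expressing Gal4-DBD/mouse RORγ fusion under metallothionein promoter plus UAS-luciferase; compound 1 h, then 700 uM CuSO4 induction for 20 h at ambient temperature; inhibition read as reduced luminescence.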
12-LOX inh – blocks human arachidonate 12S-lipoxygenase; 580,000 tested, 1.1% active; purified 12hLO, xylenol orange hydroperoxide absorbance; Potency, µM (series often up to 108 µM), for the others: at the top dose activity change, negative = inhibition, actives largely listed as inhibitors; P18054; AID 1671190
Target sequence (P18054 whole entry, looked up): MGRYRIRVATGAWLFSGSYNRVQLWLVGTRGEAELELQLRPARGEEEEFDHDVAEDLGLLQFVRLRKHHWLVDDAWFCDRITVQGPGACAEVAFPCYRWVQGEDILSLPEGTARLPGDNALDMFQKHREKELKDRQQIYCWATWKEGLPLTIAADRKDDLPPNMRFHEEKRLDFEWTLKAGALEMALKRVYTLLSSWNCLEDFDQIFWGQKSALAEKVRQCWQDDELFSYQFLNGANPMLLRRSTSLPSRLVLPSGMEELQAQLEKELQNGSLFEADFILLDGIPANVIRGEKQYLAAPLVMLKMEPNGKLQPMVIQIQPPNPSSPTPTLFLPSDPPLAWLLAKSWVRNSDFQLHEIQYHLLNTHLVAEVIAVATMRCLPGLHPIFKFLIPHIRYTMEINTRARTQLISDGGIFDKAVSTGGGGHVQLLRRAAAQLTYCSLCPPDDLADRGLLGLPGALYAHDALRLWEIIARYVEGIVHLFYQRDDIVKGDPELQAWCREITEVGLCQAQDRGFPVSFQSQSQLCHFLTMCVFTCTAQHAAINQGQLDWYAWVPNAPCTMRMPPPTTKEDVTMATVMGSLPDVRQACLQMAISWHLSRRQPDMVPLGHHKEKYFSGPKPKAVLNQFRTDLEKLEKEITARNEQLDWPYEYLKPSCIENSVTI
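Hydroperoxide product was detected by ferrous iron/xylenol orange as the 573 to 405 nm absorbance ratio. Arachidonic acid at 40 uM (final) was turned over for 30 min at room temperature by 150 nM human 12hLO, pH 7.0 Hepes buffer, after 15 min compound preincubation.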
ELG1 repair inh – blocks ELG1-dependent DNA repair in HEK293T cells. Potency, µM (highest dose often 46.1 µM), without a hit: at the highest dose activity change, negative = inhibition, hits mostly inhibitors. HEK293T ELG1-luciferase reporter, luminescence, 16 h; DNA damage induced by 5-fluorouridine. AID 504467. 330,000 tested, 2.3% active; further: nearly all actives have a fitted effect of over 55% in size
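5-Fluorouridine DNA damage + compound/DMSO, 2,000 cells/well, 16 h, 37 °C/5% CO2. ONE-Glo, 30 min RT, luminescence. Readout = decrease in reporter signal.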
Gal4-VP16 FLuc – inhibits Gal4-VP16 luciferase reporter, ROR gamma counter-screen; Drosophila S2 Gal4-VP16 UAS-luciferase, luminescence, 20 h; 310,000 tested, 3.5% active; Potency, µM (top dose mostly 53.6 µM), for inactives: at the highest dose activity, negative = inhibition, actives largely listed as inhibitors; AID 2546;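 further: Gal4-VP16 expression switched on by copper sulfate through the metallothionein promoter; nearly all actives have a fitted effect of over 50% in size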
TDP1 cell CPT – DT40-hTDP1 cell growth loss with CPT | chicken DT40 Tdp1-/-;hTDP1 cells + 20 nM CPT, ATP luminescence, 48 h | AID 686979 | 420,000 tested, 12% active | Potency, µM (doses to about 46.2 µM), for the others: at the highest dose activity change, negative = growth inhibition, hits mostly inhibitors; further: nearly all actives have a fitted effect of over 55% in size
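Chicken DT40 Tdp1-/- cells stably complemented with human TDP1 were seeded at 400 cells/well in medium containing 20 nM camptothecin, exposed to pin-transferred compounds, and grown at 37 °C for at least 48 hr. Viability was read as ATP luminescence.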
DT40 TDP1 no CPT – qHTS for Inhibitors of human tyrosyl-DNA phosphodiesterase 1 (TDP1): qHTS in cells in absence of CPT. DT40 Tdp1-/- hTDP1 cells, no CPT, ATP luminescence, 48 h. Potency, µM (series often up to 46.2 µM), for inactives: at the top dose activity change, negative = growth inhibition, hits mostly inhibitors. 420,000 tested, 15% active; further: nearly all actives have a fitted effect of over 55% in size
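Compound effects on proliferation are scored in DT40 Tdp1-/-;hTDP1 cells in the absence of CPT. ATP levels (CellTiter-Glo luminescence) are recorded after a ≥48 hr, 37 °C incubation.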
Numbers without * were called inactive; ? = inconclusive; nt = no result given. The call rests on the fitted dose curve; in most records, active means well fitted curve in the direction sought with a large enough effect; inconclusive means small, poorly fitted or top-dose-only effect, or another doubt; inactive means no such curve, though single readings can be large; an effect the other way counts as inactive or inconclusive. On the % scale 0 is the no-effect control and ±100 the full control effect; potency means the concentration at half of the fitted maximal effect.

SMILES | RORgamma inh | 12-LOX inh | ELG1 repair inh | Gal4-VP16 FLuc | TDP1 cell CPT | DT40 TDP1 no CPT
CCN1CCCC1CNC(=O)CC(C)(C)C (configuration not stated) | nt | 1% | nt | nt | nt | nt
Fc1ccccc1-c1nnc(SCc2cccc3ccccc23)n1C1CC1 | nt | 0% | nt | nt | nt | nt
Cc1cccc(-c2nc(SCc3noc(CCC(=O)Nc4ccc5ccccc5c4)n3)n[nH]2)c1 | nt | -19% | nt | nt | nt | nt
Cc1cccc(NC(=O)c2ccc(COc3ccccc3)cc2)c1 | nt | 19% | nt | nt | nt | nt
CC(C)c1nc(N2CCN(C(=O)c3ccco3)CC2)c(C#N)c2c1COC(C)(C)C2 | -92% | -13% | ? | ? | 15µM* | 21µM*
COc1cccc(CNC(=O)C(C)n2ccc3cc(S(=O)(=O)N4CCCC4)ccc32)c1 (configuration not stated) | 41% | -18% | -2% | 24% | ? | -29%
Cc1ccc(CN(Cc2ccco2)C(=O)c2oc3c(C)c(C)ccc3c2C)cc1 | nt | ? | nt | nt | ? | 23µM*
COc1ccc(CC(=O)Nc2nc(C)cs2)cc1 | 40% | 4% | -16% | 24% | 7% | 12%
COc1cc(NC(=O)C(c2ccccc2)c2ccccc2)c(OC)cc1Cl | nt | 12% | nt | nt | nt | nt
COc1cc(OC)c(OC)cc1/C=C/c1nc2cc3ccccc3cc2c(=O)n1-c1ccc(F)cc1F | nt | ? | nt | nt | 12µM* | 8.2µM*
CC(=C/c1ccccc1)/C=N/NC(=S)NC1CCCCC1 | nt | -25% | nt | nt | nt | nt
COc1ccc(S(=O)(=O)N2CCCC2CNC(=O)C(=O)NCCc2ccccc2)cc1 (configuration not stated) | nt | -4% | ? | nt | 7.3µM* | 7.3µM*
CC(=O)Nc1ccc(/C(C)=N/NC(N)=S)cc1 | nt | 28µM* | nt | nt | nt | nt
CN1C(=O)C2(Nc3ccccc3-c3nc4ccccc4n32)c2ccccc21 (configuration not stated) | 14% | -9% | -13% | -12% | -20% | -28%
COc1ccc(-c2nc3ccc(C)cn3c2Cc2cccc(Cl)c2)cc1OC | nt | ? | nt | nt | ? | 18µM*
Cc1ccc(S(=O)(=O)NC(=S)c2ccccc2)cc1 | nt | ? | nt | nt | -6% | -18%
c1ccc(CNCCCNCCCCNCCCNCc2ccccc2)cc1 | nt | -15% | nt | nt | ? | 21µM*
COc1ccc(C(=O)Nc2ccc3oc(-c4ccccc4C)nc3c2)cc1 | nt | -10% | nt | nt | nt | nt
O=C(CSc1nnc(Cc2csc(Nc3cccc(Cl)c3)n2)o1)N1CCc2ccccc21 | -3% | 0% | ? | 4% | 18µM* | 21µM*
O=C(Nc1cc(C(F)(F)F)ccc1N1CCCCC1)c1ccco1 | -16% | 6% | -10% | -1% | -2% | ?
Cc1ccc(-n2c(-c3ccc(Br)cc3)c[n+]3c2CCc2ccc4cccnc4c2-3)cc1 | 7.1µM* | ? | ? | 1.4µM* | 0.29µM* | 0.29µM*
Cc1cc(C)cc(-n2c3nc4ccccc4nc3c3c(=O)n(Cc4ccco4)cnc32)c1 | 11µM* | ? | -8% | 11µM* | 23µM* | 12µM*
Cc1cc(C)cc(NC(=O)c2cccc3c2C(=O)N(C2CCCCC2)C3)c1 | -14% | -18% | ? | 2% | -2% | 29%
Fc1ccc(NC(=S)NCc2ccccn2)cc1 | 10µM* | ? | 15% | ? | -5% | -11%
CC(C)Oc1ccc(C(=O)N2CCCCC2CCN2CCCCC2)cc1 (configuration not stated) | nt | -7% | nt | nt | -24% | -28%

High-throughput results deposited in PubChem by National Center for Advancing Translational Sciences (NCATS).
